Experimental data as given in PubChem BioAssay (EPA / NIEHS).
Results filed as inconclusive are left out. Active and inactive are the calls of the source. How the source made its calls: active means hit-call score of the fitted dose curve at least 0.9, where 1 is the maximum; inconclusive means response in the unintended direction; inactive means score below 0.9.

Tests used:
[1] = molecular target: human Adrenergic, Beta 3 Receptor (Adrb3), ADRB3 (gene 155) (UniProt P13945); experiment: NVS_GPCR_hAdrb3: NovaScreen (NVS) G Protein-Coupled Receptor Assay for human Adrenergic, Beta 3 Receptor (Adrb3) (AID 2283262)
human Adrenergic, Beta 3 Receptor (Adrb3), ADRB3 (gene 155), sequence (P13945 whole entry, looked up): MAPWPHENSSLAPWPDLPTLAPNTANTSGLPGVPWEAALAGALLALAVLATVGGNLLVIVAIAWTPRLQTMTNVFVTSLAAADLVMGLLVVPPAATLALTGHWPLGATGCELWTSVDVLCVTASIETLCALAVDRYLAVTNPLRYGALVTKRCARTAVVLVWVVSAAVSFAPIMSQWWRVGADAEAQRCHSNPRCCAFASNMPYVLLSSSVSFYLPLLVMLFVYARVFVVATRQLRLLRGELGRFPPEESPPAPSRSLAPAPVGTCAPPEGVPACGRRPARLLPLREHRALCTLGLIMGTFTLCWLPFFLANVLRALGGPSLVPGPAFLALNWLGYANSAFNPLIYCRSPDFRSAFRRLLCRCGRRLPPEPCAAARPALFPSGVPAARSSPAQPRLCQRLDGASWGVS
Summary of the method: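 Membranes from SK-N-MC cells pretreated with isoproterenol and 8-bromo-cAMP were used in a radioligand competitive displacement binding assay. Binding was read by filter-based scintillation counting 1 hour after dosing. Primary screening was in duplicate at 25 uM, with concentration series in follow-up.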

[2] = molecular target: human Serotonin, 5-Hydroxytryptamine Receptor 5A (5HT5A), HTR5A (gene 3361) (UniProt P47898); experiment: NVS_GPCR_h5HT5A: NovaScreen (NVS) G Protein-Coupled Receptor Assay for human Serotonin, 5-Hydroxytryptamine Receptor 5A (5HT5A) (AID 2283251)
human Serotonin, 5-Hydroxytryptamine Receptor 5A (5HT5A), HTR5A (gene 3361), sequence (P47898 whole entry, looked up): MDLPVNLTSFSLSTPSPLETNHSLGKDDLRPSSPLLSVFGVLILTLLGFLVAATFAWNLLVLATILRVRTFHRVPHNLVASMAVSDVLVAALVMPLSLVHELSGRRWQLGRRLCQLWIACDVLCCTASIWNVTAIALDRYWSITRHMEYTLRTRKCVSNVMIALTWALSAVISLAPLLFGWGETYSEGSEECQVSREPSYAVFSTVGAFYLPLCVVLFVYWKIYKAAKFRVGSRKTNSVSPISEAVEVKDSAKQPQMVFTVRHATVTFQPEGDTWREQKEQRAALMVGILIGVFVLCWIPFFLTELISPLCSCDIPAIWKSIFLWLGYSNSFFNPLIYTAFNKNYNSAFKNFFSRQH
Summary of the method: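 Cell-free radioligand displacement binding on HEK293-derived membrane protein, 1 h incubation, filter-based scintillation counting. Primary screen in duplicate at 25 uM, actives followed in concentration series; loss of signal fitted versus DMSO.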

[3] = molecular target: human Endothelin Receptor Type B (ETB), EDNRB (gene 1910) (UniProt P24530); experiment: NVS_GPCR_hETB: NovaScreen (NVS) G Protein-Coupled Receptor Assay for human Endothelin Receptor Type B (ETB) (AID 2283267)
Summary of the method: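 Human astrocytoma cell membranes; radioligand competitive binding read by filter scintillation counting 4 hours after dosing. Single-concentration duplicate screen at 25 uM, then singleton concentration-response up to 50 uM; loss of signal versus DMSO.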

[4] = molecular target: Muscarinic acetylcholine receptor M3 (Homo sapiens) (UniProt P20309); experiment: NVS_GPCR_hM3: NovaScreen (NVS) G Protein-Coupled Receptor Assay for human Muscarinic, M3 Receptor (AID 2283272)
Muscarinic acetylcholine receptor M3 (Homo sapiens), sequence (P20309 whole entry, looked up): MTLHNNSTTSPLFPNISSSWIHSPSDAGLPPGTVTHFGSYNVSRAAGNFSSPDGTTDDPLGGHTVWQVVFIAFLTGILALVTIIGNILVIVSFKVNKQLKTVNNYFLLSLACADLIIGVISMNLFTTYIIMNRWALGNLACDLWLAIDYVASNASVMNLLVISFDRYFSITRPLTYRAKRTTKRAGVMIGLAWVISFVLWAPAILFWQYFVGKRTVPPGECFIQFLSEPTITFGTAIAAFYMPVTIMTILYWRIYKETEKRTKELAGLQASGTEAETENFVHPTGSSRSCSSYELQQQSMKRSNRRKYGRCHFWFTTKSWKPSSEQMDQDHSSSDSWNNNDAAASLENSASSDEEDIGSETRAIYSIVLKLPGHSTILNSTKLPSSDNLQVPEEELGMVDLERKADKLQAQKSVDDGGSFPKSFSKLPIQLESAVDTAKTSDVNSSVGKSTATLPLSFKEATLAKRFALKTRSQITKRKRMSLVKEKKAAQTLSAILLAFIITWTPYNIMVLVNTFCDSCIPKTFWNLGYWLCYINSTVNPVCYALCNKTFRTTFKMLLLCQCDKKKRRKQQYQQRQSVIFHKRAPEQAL
Summary of the method: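 Radioligand displacement binding on human M3 receptor in CHO-derived membranes, 1 h incubation, filter-based scintillation counting. Primary screen in duplicate at 25 uM; actives followed up in concentration series; loss of signal versus DMSO.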

[5] = molecular target: human Endothelin Receptor Type A (ETA), EDNRA (gene 1909) (UniProt P25101); experiment: NVS_GPCR_hETA: NovaScreen (NVS) G Protein-Coupled Receptor Assay for human Endothelin Receptor Type A (ETA) (AID 2283265)
Summary of the method: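 Cell-free radioligand displacement using SH-SY5Y-derived protein, 3 h incubation, filter-based scintillation counting. Primary screen in duplicate at 25 uM; actives then run in concentration-response up to 50 uM; loss of binding fitted versus DMSO.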

[6] = molecular target: guinea pig Opioid, Kappa 1 Receptor (OpiateK), OPRK1 (gene 100135587) (UniProt P41144); experiment: NVS_GPCR_gOpiateK: NovaScreen (NVS) G Protein-Coupled Receptor Assay for guinea pig Opioid, Kappa 1 Receptor (OpiateK) (AID 2283252);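 further: radioligand displacement from kappa opioid receptor in guinea pig cerebellar membranes; active means reduced radioligand binding relative to DMSO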
guinea pig Opioid, Kappa 1 Receptor (OpiateK), OPRK1 (gene 100135587), sequence (P41144 whole entry, looked up): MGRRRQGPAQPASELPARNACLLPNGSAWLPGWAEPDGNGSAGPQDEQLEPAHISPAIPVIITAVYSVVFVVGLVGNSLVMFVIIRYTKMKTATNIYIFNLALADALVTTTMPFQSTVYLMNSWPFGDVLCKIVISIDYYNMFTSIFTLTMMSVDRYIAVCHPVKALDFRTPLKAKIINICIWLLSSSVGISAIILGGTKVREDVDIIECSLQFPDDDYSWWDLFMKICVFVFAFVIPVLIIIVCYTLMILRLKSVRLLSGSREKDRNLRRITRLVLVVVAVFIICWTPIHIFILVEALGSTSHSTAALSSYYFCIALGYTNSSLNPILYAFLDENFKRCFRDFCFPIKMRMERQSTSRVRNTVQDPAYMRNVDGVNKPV
Summary of the method: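 Signal is scintillation counts of filter-trapped radioligand bound to guinea pig cerebellar membrane receptor, measured 2 hours post-dosing. Activity is loss of binding versus DMSO, first at 25 uM in duplicate, then as concentration series for actives.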

[7] = molecular target: human Serotonin, 5-Hydroxytryptamine Receptor 7 (5HT7), HTR7 (gene 3363) (UniProt P34969); experiment: NVS_GPCR_h5HT7: NovaScreen (NVS) G Protein-Coupled Receptor Assay for human Serotonin, 5-Hydroxytryptamine Receptor 7 (5HT7) (AID 2283255);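 further: hits reduce specific radioligand binding relative to DMSO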
human Serotonin, 5-Hydroxytryptamine Receptor 7 (5HT7), HTR7 (gene 3363), sequence (P34969 whole entry, looked up): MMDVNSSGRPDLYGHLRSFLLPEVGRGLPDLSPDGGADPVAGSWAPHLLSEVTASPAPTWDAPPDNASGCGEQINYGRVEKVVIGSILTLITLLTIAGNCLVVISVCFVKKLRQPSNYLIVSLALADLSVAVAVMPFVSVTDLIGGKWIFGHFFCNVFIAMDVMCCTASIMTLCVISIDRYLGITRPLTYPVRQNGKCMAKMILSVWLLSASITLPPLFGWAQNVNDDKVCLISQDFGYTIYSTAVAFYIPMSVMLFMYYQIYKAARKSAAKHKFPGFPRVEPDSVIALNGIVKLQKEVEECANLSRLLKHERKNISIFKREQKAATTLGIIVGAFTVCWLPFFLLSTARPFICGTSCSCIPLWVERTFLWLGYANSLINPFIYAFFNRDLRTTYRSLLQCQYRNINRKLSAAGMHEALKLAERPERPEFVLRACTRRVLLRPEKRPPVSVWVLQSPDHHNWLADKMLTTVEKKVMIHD
Summary of the method: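 Radioligand displacement on membranes from CHO cells expressing human 5HT7, 1 h incubation, filter-based scintillation counting. Primary screen used a single 25 uM concentration in duplicate; actives were followed up in concentration series.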

[8] = molecular target: human Adrenergic, Beta 1 Receptor (Adrb1), ADRB1 (gene 153) (UniProt P08588); experiment: NVS_GPCR_hAdrb1: NovaScreen (NVS) G Protein-Coupled Receptor Assay for human Adrenergic, Beta 1 Receptor (Adrb1) (AID 2283258)
Summary of the method: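 Cell-free radioligand displacement on receptor from human neuroepithelioma cells; 2 h after dosing, filter-based scintillation counting. Primary screen in duplicate at 25 uM, actives retested in concentration series; loss of signal vs DMSO baseline.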

[9] = molecular target: human Adrenergic, Alpha 2c Receptor (Adra2C), ADRA2C (gene 152) (UniProt P18825); experiment: NVS_GPCR_hAdra2C: NovaScreen (NVS) G Protein-Coupled Receptor Assay for human Adrenergic, Alpha 2c Receptor (Adra2C) (AID 2283259)
human Adrenergic, Alpha 2c Receptor (Adra2C), ADRA2C (gene 152), sequence (P18825 whole entry, looked up): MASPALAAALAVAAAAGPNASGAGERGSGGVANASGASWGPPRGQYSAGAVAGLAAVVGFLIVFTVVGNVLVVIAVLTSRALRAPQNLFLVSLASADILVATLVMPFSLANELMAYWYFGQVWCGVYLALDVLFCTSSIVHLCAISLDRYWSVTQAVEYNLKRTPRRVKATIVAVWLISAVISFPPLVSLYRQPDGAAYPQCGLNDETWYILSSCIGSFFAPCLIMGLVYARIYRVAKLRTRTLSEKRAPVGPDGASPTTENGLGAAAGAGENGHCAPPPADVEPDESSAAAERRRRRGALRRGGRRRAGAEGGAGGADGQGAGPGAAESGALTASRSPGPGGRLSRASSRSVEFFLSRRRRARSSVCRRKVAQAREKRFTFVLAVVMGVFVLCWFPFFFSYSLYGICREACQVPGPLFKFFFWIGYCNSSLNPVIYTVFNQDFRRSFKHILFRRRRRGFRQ
Summary of the method: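 Radioligand binding on Sf9-expressed receptor membranes, 1 h after chemical dosing, filter-based scintillation read-out. Loss of binding fitted positively versus DMSO; primary duplicate screen at 25 uM, actives retested in concentration series.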

[10] = molecular target: Beta-2 adrenergic receptor (Homo sapiens) (UniProt P07550); experiment: NVS_GPCR_hAdrb2: NovaScreen (NVS) G Protein-Coupled Receptor Assay for human Adrenergic, Beta 2 Receptor (Adrb2) (AID 2283261)
Summary of the method: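 Filter-based radioligand binding using receptor prepared from CHO cells, 1 h incubation, scintillation counting. Primary screen in duplicate at 25 uM, actives retested in concentration series; loss of binding relative to DMSO.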

[11] = molecular target: human Dopamine Receptor D4.4 (DRD4.4), DRD4 (gene 1815) (UniProt P21917); experiment: NVS_GPCR_hDRD4.4: NovaScreen (NVS) G Protein-Coupled Receptor Assay for human Dopamine Receptor D4.4 (DRD4.4) (AID 2283264)
Summary of the method: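 Radioligand displacement on human DRD4.4 from CHO-derived membranes, 1 hour incubation, bound counts read by filtration and scintillation. Primary screen in duplicate at 25 uM; actives followed up in concentration series.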

[12] = molecular target: human Dopamine Receptor D2 (DRD2), DRD2 (gene 1813) (UniProt P14416); experiment: NVS_GPCR_hDRD2s: NovaScreen (NVS) G Protein-Coupled Receptor Assay for human Dopamine Receptor D2 (DRD2) (AID 2283266)
human Dopamine Receptor D2 (DRD2), DRD2 (gene 1813), sequence (P14416 whole entry, looked up): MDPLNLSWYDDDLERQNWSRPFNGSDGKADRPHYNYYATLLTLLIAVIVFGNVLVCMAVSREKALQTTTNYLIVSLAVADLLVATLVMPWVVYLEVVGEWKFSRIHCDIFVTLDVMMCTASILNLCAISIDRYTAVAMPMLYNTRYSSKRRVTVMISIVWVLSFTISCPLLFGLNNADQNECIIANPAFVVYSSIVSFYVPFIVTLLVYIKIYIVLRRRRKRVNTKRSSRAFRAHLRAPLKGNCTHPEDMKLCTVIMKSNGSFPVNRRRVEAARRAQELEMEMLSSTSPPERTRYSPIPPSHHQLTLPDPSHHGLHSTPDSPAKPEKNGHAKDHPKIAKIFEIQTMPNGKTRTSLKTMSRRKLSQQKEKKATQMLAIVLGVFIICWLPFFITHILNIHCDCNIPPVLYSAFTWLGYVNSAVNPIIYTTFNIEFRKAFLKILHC
Summary of the method: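 Radioligand displacement used human DRD2 membranes extracted from CHO cells and was read by filter-based scintillation counting after 1.5 hours. Primary screening was in duplicate at 25 uM. Loss of signal versus DMSO was fitted, with concentration series in follow-up.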

[13] = molecular target: human Histamine 1 Receptor (H1), HRH1 (gene 3269) (UniProt P35367); experiment: NVS_GPCR_hH1: NovaScreen (NVS) G Protein-Coupled Receptor Assay for human Histamine 1 Receptor (H1) (AID 2283268)
human Histamine 1 Receptor (H1), HRH1 (gene 3269), sequence (P35367 whole entry, looked up): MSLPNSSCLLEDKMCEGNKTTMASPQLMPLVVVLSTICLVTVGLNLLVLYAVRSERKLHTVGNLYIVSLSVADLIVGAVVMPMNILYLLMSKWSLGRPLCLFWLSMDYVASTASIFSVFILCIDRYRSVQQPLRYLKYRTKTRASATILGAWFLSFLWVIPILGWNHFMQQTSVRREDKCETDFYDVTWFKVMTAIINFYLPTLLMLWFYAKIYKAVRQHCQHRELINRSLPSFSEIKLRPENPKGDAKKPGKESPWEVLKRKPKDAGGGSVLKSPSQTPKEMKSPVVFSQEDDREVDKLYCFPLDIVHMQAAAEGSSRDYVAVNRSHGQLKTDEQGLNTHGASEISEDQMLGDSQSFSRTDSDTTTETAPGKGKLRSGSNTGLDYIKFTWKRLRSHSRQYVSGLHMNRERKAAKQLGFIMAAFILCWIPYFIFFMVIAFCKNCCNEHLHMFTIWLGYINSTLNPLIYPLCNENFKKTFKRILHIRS
Summary of the method: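 Cell-free radioligand displacement at human H1 receptor, 1 h, filter scintillation counting; primary screen 25 uM in duplicate, hits in concentration series; loss of binding fitted vs DMSO.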

[14] = molecular target: D(1A) dopamine receptor (Homo sapiens) (UniProt P21728); experiment: NVS_GPCR_hDRD1: NovaScreen (NVS) G Protein-Coupled Receptor Assay for human Dopamine Receptor D1 (DRD1) (AID 2283269)
D(1A) dopamine receptor (Homo sapiens), sequence (P21728 whole entry, looked up): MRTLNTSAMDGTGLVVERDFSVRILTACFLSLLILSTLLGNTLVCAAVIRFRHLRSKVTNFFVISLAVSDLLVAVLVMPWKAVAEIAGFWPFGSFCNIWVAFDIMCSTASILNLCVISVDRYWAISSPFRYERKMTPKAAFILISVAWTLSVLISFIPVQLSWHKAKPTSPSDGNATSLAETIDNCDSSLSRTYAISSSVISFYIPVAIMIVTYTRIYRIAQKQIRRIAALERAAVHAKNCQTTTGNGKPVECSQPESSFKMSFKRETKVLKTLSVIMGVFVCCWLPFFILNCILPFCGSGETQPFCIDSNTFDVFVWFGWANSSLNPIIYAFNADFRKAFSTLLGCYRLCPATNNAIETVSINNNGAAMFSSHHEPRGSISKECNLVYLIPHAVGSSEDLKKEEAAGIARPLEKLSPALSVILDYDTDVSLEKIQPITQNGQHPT
Summary of the method: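 Cell-free competition with radioligand, filter-trapped and scintillation-counted 1 h post-dose, using HEK293-derived human D1 preparation. Duplicate single-point testing at 25 uM first, then concentration series for actives; DMSO served as baseline, loss-of-signal scored.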

[15] = molecular target: Muscarinic acetylcholine receptor M1 (Homo sapiens) (UniProt P11229); experiment: NVS_GPCR_hM1: NovaScreen (NVS) G Protein-Coupled Receptor Assay for human Muscarinic, M1 Receptor (AID 2283270)
Muscarinic acetylcholine receptor M1 (Homo sapiens), sequence (P11229 whole entry, looked up): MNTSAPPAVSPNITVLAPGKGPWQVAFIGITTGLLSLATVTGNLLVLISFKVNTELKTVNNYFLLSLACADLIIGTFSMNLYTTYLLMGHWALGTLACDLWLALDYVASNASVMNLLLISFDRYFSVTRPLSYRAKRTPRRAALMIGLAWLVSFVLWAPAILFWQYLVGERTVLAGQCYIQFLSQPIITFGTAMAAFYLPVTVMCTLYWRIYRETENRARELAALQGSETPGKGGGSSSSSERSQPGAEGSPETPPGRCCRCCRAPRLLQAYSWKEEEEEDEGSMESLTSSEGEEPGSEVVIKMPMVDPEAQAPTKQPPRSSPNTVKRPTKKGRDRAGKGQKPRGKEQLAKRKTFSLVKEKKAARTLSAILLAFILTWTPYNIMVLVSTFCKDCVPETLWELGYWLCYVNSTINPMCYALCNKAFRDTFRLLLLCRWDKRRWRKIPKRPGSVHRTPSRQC
Summary of the method: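 Cell-free radioligand displacement using membrane protein extracted from CHO cells, read by filter-based scintillation counting 1 h after dosing. Loss of bound signal fitted versus DMSO; primary screen single concentration 25 uM in duplicate, actives followed by concentration series.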

[16] = molecular target: human Adenosine A1 Receptor (AdoRA1), ADORA1 (gene 134) (UniProt P30542); experiment: NVS_GPCR_hAdoRA1: NovaScreen (NVS) G Protein-Coupled Receptor Assay for human Adenosine A1 Receptor (AdoRA1) (AID 2283254)
human Adenosine A1 Receptor (AdoRA1), ADORA1 (gene 134), sequence (P30542 whole entry, looked up): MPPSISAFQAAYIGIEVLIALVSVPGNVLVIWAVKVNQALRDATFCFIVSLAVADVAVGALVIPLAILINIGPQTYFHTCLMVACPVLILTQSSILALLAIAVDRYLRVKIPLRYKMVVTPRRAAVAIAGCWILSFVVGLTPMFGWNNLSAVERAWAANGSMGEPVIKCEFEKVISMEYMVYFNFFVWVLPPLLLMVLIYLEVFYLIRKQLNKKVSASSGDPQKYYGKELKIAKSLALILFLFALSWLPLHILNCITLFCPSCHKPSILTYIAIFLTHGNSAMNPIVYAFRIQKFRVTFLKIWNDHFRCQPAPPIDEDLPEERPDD
Summary of the method: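 Radioligand competition binding on human cortical membranes, 1 h after compound addition; bound radioactivity read by filtration and scintillation counting. Loss of signal versus DMSO baseline scored as displacement; primary screen duplicate at 25 uM, actives retested in concentration series.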

[17] = molecular target: human Serotonin, 5-Hydroxytryptamine Receptor 6 (5HT6), HTR6 (gene 3362) (UniProt P50406); experiment: NVS_GPCR_h5HT6: NovaScreen (NVS) G Protein-Coupled Receptor Assay for human Serotonin, 5-Hydroxytryptamine Receptor 6 (5HT6) (AID 2283253)
Summary of the method: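 Radioligand binding to 5HT6 in HEK293-derived membranes, cell-free, 1 h after dosing; bound ligand measured by filter-based scintillation counting. Primary screen in duplicate at 25 uM; actives retested in concentration series.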

[18] = molecular target: human Leukotriene B4 Receptor 1 (LTB4-BLT1), LTB4R (gene 1241) (UniProt Q15722); experiment: NVS_GPCR_hLTB4_BLT1: NovaScreen (NVS) G Protein-Coupled Receptor Assay for human Leukotriene B4 Receptor 1 (LTB4-BLT1) (AID 2283271)
Summary of the method: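 Radioligand displacement binding on receptor extracted from human neutrophils, cell-free, 1 h after dosing; filter-based scintillation counting. Primary screen in duplicate at 25 uM, actives retested in concentration-response up to 50 uM; loss of signal versus DMSO.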

[19] = molecular target: human Adenosine A2a Receptor (AdoRA2a), ADORA2A (gene 135) (UniProt P29274); experiment: NVS_GPCR_hAdoRA2a: NovaScreen (NVS) G Protein-Coupled Receptor Assay for human Adenosine A2a Receptor (AdoRA2a) (AID 2283256)
Summary of the method: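 Radioligand displacement on HEK293-derived membrane protein, cell-free; filter-based scintillation counting 1.5 hours after dosing, loss of signal vs DMSO. Single-point duplicate screen at 25 uM, actives retested in concentration series.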

SMILES: CC/C(=C\C(=N/O)C(N)=O)C(C)[N+](=O)[O-] (stereo not given)
- outcome [1]: inactive

SMILES: O=C(CCCCCCCCc1cccnc1)N1CCC(C=C(c2ccccc2)c2ccccc2)CC1
- outcome [2]: inactive
- outcome [3]: inactive
- outcome [4]: inactive

SMILES: O=C1CCCCCN1
- outcome [5]: inactive

SMILES: O=C(O)CC(O)C(=O)O (stereo not given)
- outcome [6]: inactive

SMILES: CC(=O)OCCC(C)C
- outcome [7]: inactive

SMILES: CCOC(=O)COc1ccc2c(c1)CC(NCC(O)c1cccc(Cl)c1)CC2 (stereo not given)
- AC50 [2]: 18.8 µM (active)
- AC50 [7]: 22.9 µM (active)
- AC50 [8]: 3.33 µM (active)
- AC50 [9]: 3.81 µM (active)
- AC50 [10]: 0.0827 µM (active)
- AC50 [1]: 17.9 µM (active)
- AC50 [11]: 22.9 µM (active)
- outcome [5]: inactive
- AC50 [12]: 2.33 µM (active)
- AC50 [13]: 20.1 µM (active)
- AC50 [14]: 22.9 µM (active)
- AC50 [15]: 4.73 µM (active)
- AC50 [4]: 3.78 µM (active)

SMILES: COc1ccc(-n2nc(C(F)F)cc2-c2ccc(S(C)=O)cc2)cc1 (stereo not given)
- AC50 [16]: 5.7 µM (active)

SMILES: O=P(OC(CCl)CCl)(OC(CCl)CCl)OC(CCl)CCl
- outcome [17]: inactive
- AC50 [13]: 19.8 µM (active)
- outcome [14]: inactive

SMILES: CCCCC(CC)COC(=O)CCCCCCCCC(=O)OCC(CC)CCCC (stereo not given)
- outcome [3]: inactive

SMILES: CCn1nc(Cc2ccccc2)cc1C1CCN(C[C@H]2C[C@H](N(C)[C@@H](C(=O)O)C(C)C)C[C@@H]2c2cccc(F)c2)CC1
- AC50 [2]: 13.8 µM (active)
- AC50 [6]: 8.5 µM (active)
- outcome [1]: inactive
- outcome [12]: inactive

SMILES: Cc1ccc(S(=O)(=O)O)cc1C
- outcome [18]: inactive

SMILES: CCC(C)(C)C(=O)O[C@H]1C[C@@H](C)C=C2C=C[C@H](C)[C@H](CC[C@@H]3C[C@@H](O)CC(=O)O3)[C@H]21
- outcome [2]: inactive
- AC50 [7]: 11.8 µM (active)
- outcome [12]: inactive
- outcome [14]: inactive

SMILES: CN(C)c1ccc(N=NS(=O)(=O)O)cc1
- AC50 [6]: 8.61 µM (active)

SMILES: On1ccccc1=S
- AC50 [6]: 10.4 µM (active)

SMILES: Cn1c(=O)cc(Oc2ccc(F)cc2F)c2cnc(NCC(C)(C)O)nc21
- outcome [6]: inactive
- AC50 [13]: 6.95 µM (active)

SMILES: CC[C@H]1CC[C@H](NCc2cc3c(cc2OC)[C@H]2C[C@H]2C(=O)N3C)[C@H](c2ccccc2)N1
- AC50 [6]: 2.02 µM (active)
- AC50 [16]: 13.6 µM (active)
- AC50 [7]: 20.4 µM (active)
- AC50 [15]: 1.47 µM (active)
- AC50 [4]: 12.3 µM (active)

SMILES: COCCOc1cc2cc(C(=O)NC3CCN(C(C)C)CC3)n(CC(=O)Nc3ccc(Cl)cn3)c2cn1
- outcome [6]: inactive
- outcome [16]: inactive
- AC50 [9]: 6.54 µM (active)

SMILES: CCOC(=O)c1ccc(C2CCC(NC[C@H](O)COc3ccc(O)c(NS(C)(=O)=O)c3)CC2)cc1 (stereo not given in full)
- AC50 [17]: 13 µM (active)
- outcome [16]: inactive
- AC50 [7]: 6.12 µM (active)
- AC50 [19]: 12.1 µM (active)
- AC50 [8]: 1.84 µM (active)
- AC50 [9]: 7.95 µM (active)
- AC50 [10]: 0.24 µM (active)
- AC50 [1]: 7.77 µM (active)
- AC50 [11]: 11.3 µM (active)
- AC50 [12]: 0.0174 µM (active)
- AC50 [13]: 18.6 µM (active)
- AC50 [14]: 21.9 µM (active)
- AC50 [15]: 12.7 µM (active)
- AC50 [4]: 18 µM (active)
